Assay outcomes: PubChem, Broad Institute
aSyn UTR inh: MLPCN primary screen, SNCA 5' untranslated region. actives 0.82% (n = 300,000). inhibition, % (tested at 7.5 µM). alpha-synuclein 5'UTR reporter, inhibitor activity. AID 1813, 2009; in the data active means inhibition above about 60%; inconclusive means no clear call, values can overlap the other calls;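 further: H4 neuroglioblastoma cells stably carrying SNCA 5'UTR luciferase fusion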
PAX8 reporter: inhibitors of PAX8-driven TPO luciferase reporter, primary screen, RMG-I cells, single concentration; SteadyGlo, 24 h; inhibition, % at 12.6 µM; actives 1.2% (n = 360,000); AID 652154, 2013;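 active means mean replicate inhibition at least 60% with every replicate also reaching 60%; inconclusive means only one of the two criteria is met; inactive means mean below 60% and not all replicates reaching 60%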;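 further: luciferase light reporting Pax8 driven TPO promoter activity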
Shn3 inh set2: reduction of Shn3 3'UTR firefly luciferase signal, primary screen, Schnurri-3 inhibitor project, cell-based, Clone20 osteoblasts, set 2 | Clone20 osteoblast Shn3 3'UTR firefly luciferase, 24 h | inhibition, % at 12.5 µM | actives 0.52% (n = 360,000);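 active means mean inhibition of at least 75% with every replicate also reaching 75%; inconclusive means mean inhibition at least 75% but some replicate below; inactive means mean inhibition below 75%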
EBV LMP1 NFkB: EBV LMP1-driven NF-kappaB luciferase reporter inhibitors, primary screen, cell-based, luminescence, single point; AID 504558, 2011; actives 0.69% (n = 350,000); LMP1-induced NF-kappaB luciferase reporter cells; inhibition, % at 12.5 µM; in the data active means inhibition above about 41%; inconclusive means no clear call, values can overlap the other calls
TRPM1 prom inh: inhibitors of MITF-dependent TRPM1 promoter reporter, primary screen, cell-based, SK-MEL-5, single point, luciferase; inhibition, % at 12.5 µM; SK-MEL-5 TRPM1 promoter luciferase, 24 h; actives 0.83% (n = 330,000);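 active means mean inhibition across replicates of 60% or more, whatever share of single replicates reaches that level; inconclusive means some that reach 60%, reason not given; inactive means mean inhibition across replicates below 60%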
Large screens that a line does not name were inactive. The list is not random: actives were taken first. Their share in the collection is about 2.1%.

CC(C)CCN1C(=O)CSCC1(C)C(=O)NC(C)C (configuration not stated)	none (no result: aSyn UTR inh, Shn3 inh set2, EBV LMP1 NFkB, TRPM1 prom inh)
COCCOC(=O)c1[nH]c2c(c1C)C(=O)CC(c1ccccc1)C2 (configuration not stated)	aSyn UTR inh 78 (no result: PAX8 reporter)
CN1C2CCC1/C(=C\c1ccc(F)cc1)C(=O)/C2=C/c1ccc(F)cc1	none
COc1cc2nc(N(CCCN(C)C)C(=O)c3ccc(S(=O)(=O)N4CCc5ccccc5C4)cc3)sc2cc1OC	none
CC(C)C[C@@H](CN1CCC[C@H]1CN1C(=O)C(=O)NC[C@@H]1Cc1ccccc1)N1C[C@H](Cc2ccc(O)cc2)N(CC2CCCCCC2)C(=O)C1=O	PAX8 reporter 68.4 (no result: aSyn UTR inh, Shn3 inh set2, EBV LMP1 NFkB, TRPM1 prom inh)
CCCN1C(=O)S/C(=C/c2ccc(N3CCOCC3)o2)C1=O	none
Cc1ccc(S(=O)(=O)N2CCN(CC(=O)Nc3ccc(N4CCOCC4)cc3)CC2)cc1C	PAX8 reporter 74
CC(C(=O)Nc1ccc(C(F)(F)F)cc1)N(C)CC(=O)N1CCN(Cc2ccccc2)CC1 (configuration not stated)	none (no result: aSyn UTR inh)
Cc1ccc(S(=O)(=O)N2CCCCC2)cc1NC(=O)Cc1c[nH]c2ccccc12	PAX8 reporter 152.8
COc1ccccc1/C=C/C=N/n1c(C2CCCCC2)n[nH]c1=S	none
O=C(C[C@H]1CC[C@@H]2[C@H](COC[C@H](O)CN2Cc2cccc(F)c2)O1)NCCc1ccncc1	none (no result: aSyn UTR inh, Shn3 inh set2, EBV LMP1 NFkB, TRPM1 prom inh)
COc1ccc(N2CCN(c3ncnc4c3[nH]c3ccccc34)CC2)cc1	EBV LMP1 NFkB 47.6 (no result: PAX8 reporter)
COc1cc(/C=N/NC(=O)CN2CCCCC2)ccc1OCc1ccc(Br)cc1	none
C[C@H](CO)N1C[C@H](C)[C@H](CN(C)C(=O)NC2CCCCC2)OCCCC[C@H](C)Oc2ccc(NC(=O)Nc3ccc(C(F)(F)F)cc3)cc2C1=O	PAX8 reporter 93.3 (no result: aSyn UTR inh, Shn3 inh set2, EBV LMP1 NFkB, TRPM1 prom inh)
Cc1cc(C)c(C(=O)N(C)C2CCCN(Cc3ccccc3F)C2)o1 (configuration not stated)	none
CC(=O)c1ccc(-c2ccc(C(=O)N3CCN(c4ccc(F)cc4)CC3)o2)cc1	none
Cc1ccccc1S(=O)(=O)N1[C@H](CO)[C@@H](c2ccc(C#CC3CC3)cc2)[C@@H]1C#N	PAX8 reporter 64 (no result: aSyn UTR inh, Shn3 inh set2, EBV LMP1 NFkB, TRPM1 prom inh)
Cn1/c(=N/NC(=O)c2ccccc2Br)sc2ccccc21	EBV LMP1 NFkB 48.6
COCCNc1nc(NCc2ccccc2OC)c2sccc2n1	none (no result: aSyn UTR inh, PAX8 reporter, EBV LMP1 NFkB, TRPM1 prom inh)
CCOc1ccc(Nc2oc(-c3cccc(Cl)c3)nc2C#N)cc1	none (no result: PAX8 reporter)
COc1ccc(-c2cc(C(=O)NCc3cn(C)nc3C)c3ccccc3n2)cc1OC	none
C=CCn1c(=O)c2ccc(C(=O)NCc3ccccc3)cc2n(Cc2cccc(Cl)c2)c1=O	none
O=C(Nc1ccc(Cl)cc1)c1ccc(S(=O)(=O)N2CCOCC2)cc1	none
Nc1cc(=O)[nH]c(SCc2ccc(Cl)cc2)n1	none (no result: PAX8 reporter)
CC1Sc2n(c3ccccc3[n+]2C)N=C1c1ccccc1 (configuration not stated)	PAX8 reporter 67.6, TRPM1 prom inh inconclusive
N#C[C@@H]1[C@@H](c2ccc(-c3ccccc3)cc2)[C@@H](CO)N1C(=O)Cc1ccncc1	PAX8 reporter 68 (no result: aSyn UTR inh, Shn3 inh set2, EBV LMP1 NFkB, TRPM1 prom inh)
CSCC(=O)NC1CCCc2c1cnn2-c1cc(F)cc(F)c1 (configuration not stated)	none
C[C@H]1CN([C@@H](C)CO)C(=O)c2cccc(NC(=O)c3ccc(-c4nccs4)cc3)c2O[C@H]1CN(C)Cc1ccc(-c2ccccc2)cc1	PAX8 reporter 62.7 (no result: aSyn UTR inh, Shn3 inh set2, EBV LMP1 NFkB, TRPM1 prom inh)
NNC(=S)NCc1ccco1	none
CCOC(=O)C1CCCN(C(=O)Cn2cnc3sc(C)c(S(=O)(=O)N4CCOCC4)c3c2=O)C1 (configuration not stated)	none
O=C(Nc1ccccc1)C1=C(c2ccccc2)S(=O)(=O)CCS1(=O)=O	Shn3 inh set2 95, EBV LMP1 NFkB 72, TRPM1 prom inh 81
COc1ccc(CN(C)c2ncnc(N)n2)cc1	none (no result: PAX8 reporter)
CCCC(c1nnnn1CCOC)N1CCN(Cc2ccccc2)CC1 (configuration not stated)	none (no result: PAX8 reporter)
O=c1c2cccc3c2c(nn1CN1CCOCC1)-c1ccccc1-3	none (no result: PAX8 reporter)
CCOc1ccc2nc3cc(NCc4ccc(OC)cc4)ccc3c(N)c2c1	aSyn UTR inh 109, Shn3 inh set2 inconclusive, TRPM1 prom inh inconclusive (no result: PAX8 reporter)
CSc1nnc(NC(=O)C23CC4CC(CC(C4)C2)C3)s1	none
O=C(O)CCSc1ncnc2sc(-c3ccccc3)cc12	aSyn UTR inh 88.2 (no result: TRPM1 prom inh)
O=C(N1CCN(c2ccccn2)CC1)C(Cl)(Cl)Cl	none
COc1ccccc1N1C(=O)N(C(C)=O)C2C1Nc1ccccc1N2C (configuration not stated)	TRPM1 prom inh 69 (no result: PAX8 reporter)
C=CCN1C(=O)[C@]2(O[C@H](CCn3cc(CCO)nn3)[C@@H]([Si](C)(C)c3ccc(OC)cc3)[C@@H]2C)c2cc(N3C(=O)c4cccc5cccc3c45)ccc21	PAX8 reporter 97 (no result: aSyn UTR inh, Shn3 inh set2, EBV LMP1 NFkB, TRPM1 prom inh)
O=C(c1cc(COc2ccc3ncccc3c2)on1)N1CCCC1	none
CCCc1n[nH]c(=O)c2c1nnn2Cc1ccccc1	none
COc1ccc(NC(=O)Nc2ccc3c(c2)OC[C@@H](C)NC[C@H](C)[C@H](OC)CN(C)C3=O)cc1	none (no result: aSyn UTR inh, Shn3 inh set2, EBV LMP1 NFkB, TRPM1 prom inh)
N=c1n(Cc2ccccc2)c2ccccc2n1CC(O)COc1ccccc1 (configuration not stated)	Shn3 inh set2 89.0
Brc1ccc(C2=Nn3c(nnc3-c3n[nH]c4c3CCC4)SC2)cc1	aSyn UTR inh 86.0 (no result: PAX8 reporter)
O=C(C[C@@H]1CC[C@@H]2[C@H](COC[C@H](O)CN2CC2CCCCC2)O1)NCC1CC1	none (no result: aSyn UTR inh, Shn3 inh set2, EBV LMP1 NFkB, TRPM1 prom inh)
O=C1c2ccccc2S(=O)(=O)N1Cc1nc2ccccc2s1	aSyn UTR inh 111.7, EBV LMP1 NFkB 75.8, TRPM1 prom inh 70.4 (no result: PAX8 reporter)
CCOc1ccccc1Nc1cc(C)nc2ccccc12	Shn3 inh set2 92 (no result: aSyn UTR inh, TRPM1 prom inh)
COC(=O)c1cccc(C(=O)N2CCCC(C(=O)c3cc(F)ccc3F)C2)c1 (configuration not stated)	none
COc1ccc(Nc2oc(COc3ccc(OC)cc3)nc2C#N)cc1	aSyn UTR inh 77.9
CN1Cc2c(N3CCOCC3)nc3sc(C(=O)c4ccc(Br)cc4)c(N)c3c2CC1(C)C	aSyn UTR inh 105 (no result: Shn3 inh set2, EBV LMP1 NFkB, TRPM1 prom inh)
Oc1c(C=Nc2cccnc2)sc2ccccc12	none (no result: PAX8 reporter)
O=C(CCS(=O)(=O)c1ccccc1)Nc1nc2ccc(F)cc2s1	PAX8 reporter 107.0
CC12CCC(=O)C=C1CCC1C2C(O)CC2(C)C(c3csc(N)n3)CCC12 (configuration not stated)	Shn3 inh set2 86 (no result: aSyn UTR inh)
